# The list is not random: actives were taken first. Their share in the collection is about 0.91%.
# TR SRC2 fluor cs – Total Fluorescence Counterscreen for Inhibitors of the Interaction of Thyroid Hormone Receptor and Steroid Receptor Coregulator 2 | hit rate 0.29% among 280,000 | TRb/SRC2 Texas Red total fluorescence interference | Potency, µM (highest dose often 106 µM); active = well fitted curve in either direction with a large enough effect; inconclusive = small, poorly fitted or top-dose-only effect
#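 Flags fluorescent or light-absorbing compounds by total fluorescence, S + 2P, at 555 nm excitation and 632 nm emission. Mixture: 20 nM Texas Red SRC2 peptide, 0.6 uM human TRb LBD, 1 uM T3, 5% DMSO; compound exposure 5 h at ambient temperature.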
# BLM inh-1 – qHTS Assay for Inhibitors of Bloom's syndrome helicase (BLM); hit rate 0.2% among 350,000; Potency, µM (series often up to 56.1 µM), most hits filed as inhibitors; AID 2528, 2010; recombinant BLM DNA unwinding, fluorescence dequenching; note: nearly all actives have a fitted effect of over 35% in size
# TRb SRC2 PPI – qHTS for Inhibitors of the Interaction of Thyroid Hormone Receptor and Steroid Receptor Coregulator 2 | Thyroid hormone receptor beta (Homo sapiens), P10828 | TRbeta-SRC2 peptide binding, fluorescence polarization; receptor liganded with 1 µM T3 | AID 1469, 2008 | hit rate 0.065% among 280,000 | Potency, µM (series often up to 106 µM), actives largely listed as inhibitors; note: nearly all actives have a fitted effect of over 50% in size
# Target sequence (P10828 whole entry, looked up): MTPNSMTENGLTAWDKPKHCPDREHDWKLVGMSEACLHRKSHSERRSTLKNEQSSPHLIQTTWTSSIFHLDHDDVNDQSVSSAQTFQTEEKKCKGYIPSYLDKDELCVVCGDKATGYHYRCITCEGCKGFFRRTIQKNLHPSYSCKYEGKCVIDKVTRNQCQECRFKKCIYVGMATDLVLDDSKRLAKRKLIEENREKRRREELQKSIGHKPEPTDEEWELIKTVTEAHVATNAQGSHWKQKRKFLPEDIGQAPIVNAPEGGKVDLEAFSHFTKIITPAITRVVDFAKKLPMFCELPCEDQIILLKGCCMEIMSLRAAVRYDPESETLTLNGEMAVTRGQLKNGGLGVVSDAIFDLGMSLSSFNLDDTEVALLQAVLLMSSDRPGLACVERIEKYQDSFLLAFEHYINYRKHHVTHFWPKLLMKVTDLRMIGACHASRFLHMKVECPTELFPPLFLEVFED
#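 Fluorescence polarization of 20 nM Texas Red SRC2 peptide with 0.6 uM human TRb ligand-binding domain, in Tris buffer with 1uM T3 and 5% DMSO. Incubated 5 hr ambient; normalized to unbound and bound controls.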
# APE1 inh-1 – qHTS Assay for Inhibitors of the Human Apurinic/apyrimidinic Endonuclease 1 (APE1). AID 2517, 2012. hit rate 0.35% among 350,000. Potency, µM (doses to about 65.8 µM), actives largely listed as inhibitors. DNA repair nuclease/redox regulator APEX1 (Homo sapiens), P27695. recombinant APE1, TAMRA/BHQ-2 abasic DNA cleavage fluorescence; note: nearly all actives have a fitted effect of over 55% in size
# Target sequence (P27695 whole entry, looked up): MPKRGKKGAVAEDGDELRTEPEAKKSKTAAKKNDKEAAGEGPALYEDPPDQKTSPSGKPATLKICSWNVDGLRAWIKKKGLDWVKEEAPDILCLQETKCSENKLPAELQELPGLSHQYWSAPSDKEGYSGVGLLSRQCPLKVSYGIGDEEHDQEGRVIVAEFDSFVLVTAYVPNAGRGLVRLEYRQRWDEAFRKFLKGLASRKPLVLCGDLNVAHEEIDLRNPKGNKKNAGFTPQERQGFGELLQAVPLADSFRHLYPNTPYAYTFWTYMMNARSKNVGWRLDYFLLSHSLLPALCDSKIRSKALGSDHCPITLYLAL
#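 Step 1: APE1 (0.75 nM) with compound, 15 min RT. Step 2: add 50 nM fluorophore/quencher THF duplex. Step 3: three fluorescence reads 60 s apart (525/598 nm); read 3 minus read 1 = reaction progress.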
# RECQ1 inh-1 – qHTS Assay for Inhibitors of RecQ-Like Dna Helicase 1 (RECQ1) | RECQ1 DNA unwinding, red fluorescence kinetic read | Potency, µM (titrated, usually from 57.3 µM), actives largely listed as inhibitors | hit rate 0.54% among 240,000 | ATP-dependent DNA helicase Q1 (Homo sapiens), P46063 | AID 2549, 2010; note: nearly all actives have a fitted effect of over 30% in size
#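 RECQ1T1 50 nM; forked duplex (20 bp + 30-nt ss tails) 200 nM, ATP 2 mM final; pH 8.0, 2 mM MgCl2, 2.5 ug/ml poly(dI-dC); 15 min compound preincubation; discontinuous kinetic read over 2 h at RT.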
# WRN inhibitor – qHTS for Inhibitors of WRN Helicase; Bifunctional 3'-5' exonuclease/ATP-dependent helicase WRN (Homo sapiens), Q14191; WRN helicase unwinding, fluorescent forked duplex, kinetic; Potency, µM (doses to about 114 µM), usual class: inhibitors; hit rate 0.46% among 360,000; note: nearly all actives have a fitted effect of over 55% in size
#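 Fluorescence dequenching readout, ex 525 nm/em 598 nm, kinetic mode: forked duplex DNA (100 nM final) with adjacent fluorophore and quencher unwound by WRN (20 nM final) with 2 mM ATP. Compound preincubation 15 min, room temperature.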
# APE1 dye cs – Counterscreen for APE1 Inhibitors: Fluorescent Dye Displacement Assay | shares compounds with APE1 inh-1 | DNA fluorescent dye displacement counterscreen, fluorescence | Potency, µM (titrated, usually from 28.5 µM), usual class: inhibitors | hit rate 7% among 480;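 note: loss of thiazole orange fluorescence as the dye is displaced from duplex DNA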
# Endo IV inh – Counterscreen for APE1 Inhibitors: qHTS Assay for Inhibitors of Endonuclease IV | shares compounds with APE1 inh-1 | E. coli Endo IV, fluorogenic AP-site DNA cleavage | Potency, µM (series often up to 27.1 µM), usual class: inhibitors | hit rate 4% among 560 | AID 2565, 2010
# APE1 inh-2 – Confirmation qHTS Assay for Inhibitors of the Human Apurinic/apyrimidinic Endonuclease 1 (APE1); shares compounds with APE1 inh-1; purified APE1, fluorogenic abasic-site DNA cleavage; Potency, µM (doses to about 57.1 µM), actives largely listed as inhibitors; hit rate 44% among 750; note: nearly all actives have a fitted effect of over 30% in size
# APE1 FP inh – qHTS FP-Based Assay for Inhibitors of the Human Apurinic/apyrimidinic Endonuclease 1 (APE1); AID 2573, 2010; Potency, µM (titrated, usually from 28.5 µM), most hits filed as inhibitors; hit rate 7% among 480; shares compounds with APE1 inh-1; APE1 binding to TAMRA-labelled double-stranded DNA, fluorescence polarization displacement
# BLM inh-2 – qHTS Confirmation Assay for Inhibitors of Bloom's syndrome helicase (BLM); shares compounds with BLM inh-1; BLM DNA unwinding, fluorescence quenching, biochemical; Potency, µM, usual class: inhibitors; hit rate 40% among 220; AID 2585, 2010;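 note: strand separation dequenches TAMRA so unwinding raises red fluorescence; series mostly up to about 69 µM; nearly all actives have a fitted effect of over 45% in size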
# RECQ1 conf – Confirmation qHTS Assay for Inhibitors of RecQ-Like Dna Helicase 1 (RECQ1); shares compounds with RECQ1 inh-1; RECQ1 helicase DNA unwinding, fluorescence; Potency, µM (top dose mostly 229 µM), hits mostly inhibitors; hit rate 28% among 610; note: nearly all actives have a fitted effect of over 45% in size
# ADP FP counter – Counterscreen for RECQ1 Inhibitors: ADP Fluorescence Polarization Displacement Assay; AID 2711, 2010; ADP fluorescence polarization displacement counterscreen; shares compounds with RECQ1 inh-1; hit rate 27% among 530; Potency, µM (highest dose often 228 µM), usual class: inhibitors; note: nearly all actives have a fitted effect of over 45% in size
# RECQ1 inh-2 – Confirmation qHTS Assay for Inhibitors of RecQ-Like Dna Helicase 1 (RECQ1) - Round 2 Cherry Picks; recombinant RECQ1 DNA unwinding, red fluorescence; AID 504841, 2011; shares compounds with RECQ1 inh-1; Potency, µM (highest dose often 119 µM), most hits filed as inhibitors; hit rate 15% among 1,100; note: nearly all actives have a fitted effect of over 50% in size
# A number is an active result; . = inactive; ? = inconclusive; / = no result given; ! = repeats disagree; [ ] = another dose, or the depositor's remark. Unless noted, calls come from the whole dose curve; as a rule, active = well fitted curve in the direction sought with a large enough effect; inconclusive = small, poorly fitted or top-dose-only effect, or another doubt; inactive = no such curve, though single readings can be large; an effect the other way counts as inactive or inconclusive.
SMILES,TR SRC2 fluor cs,BLM inh-1,TRb SRC2 PPI,APE1 inh-1,RECQ1 inh-1,WRN inhibitor,APE1 dye cs,Endo IV inh,APE1 inh-2,APE1 FP inh,others
CC(C)C(C(=O)O)N1C(=O)/C(=C/C=C/c2ccco2)SC1=S (stereo unspecified),?,?,.,1.6µM,?,3.5µM,.,.,2.5µM,.,
Cc1ccc(/C=C2/C(=O)c3ccc(C(=O)O)cc3C2=O)o1,.,.,.,8.91µM,7.08µM,12.6µM,/,/,?,/,RECQ1 conf=.;ADP FP counter=44.7µM
CCn1c(SCC(=O)OC)nc2sc3c(c2c1=O)CCC3,.,.,.,?,?,?,/,/,/,/,RECQ1 inh-2=?
CCn1c(SCC(=O)O)nc2sc3c(c2c1=O)CCC3,.,.,.,22.4µM,?,?,.,.,?,.,RECQ1 inh-2=?
O=C1C=C(O)c2ccccc2C1=O,.,.,.,.,.,/,/,/,/,/,
Cc1ccc(N=C2NC(=O)/C(=C\c3ccco3)S2)cc1,.,.,.,?,.,?,/,/,/,/,
CC(=O)c1cccc(S(=O)(=O)N2CCCC(c3nc(-c4ccc(C)o4)no3)C2)c1 (stereo unspecified),.,.,.,.,?,.,/,/,/,/,RECQ1 inh-2=.
O=C(Nc1nc(-c2ccco2)c(-c2ccco2)s1)C1CC(=O)N(c2ccc3c(c2)OCCO3)C1 (stereo unspecified),25.1µM[quencher],14.1µM,.,2.51µM,7.94µM,12.6µM,11.2µM,.,?,.,RECQ1 conf=28.2µM;ADP FP counter=39.8µM;RECQ1 inh-2=?
O=C(OCC1OC(OC(=O)c2cc(O)c(O)c(OC(=O)c3cc(O)c(O)c(O)c3)c2)[C@@H](OC(=O)c2cc(O)c(O)c(OC(=O)c3cc(O)c(O)c(O)c3)c2)C(OC(=O)c2cc(O)c(O)c(OC(=O)c3cc(O)c(O)c(O)c3)c2)C1OC(=O)c1cc(O)c(O)c(OC(=O)c2cc(O)c(O)c(O)c2)c1)c1cc(O)c(O)c(OC(=O)c2cc(O)c(O)c(O)c2)c1 (stereo partly specified),15.8µM[quencher],0.0708µM,?,/,0.0316µM,/,/,5.01µM,0.0032µM,/,RECQ1 conf=1.12µM;ADP FP counter=?
Nc1ncc(N=Nc2cc(C(=O)O)ccc2Cl)s1,71µM[quencher],.,.,8.9µM,?,.[11.6 µM],.,.,?,?,
CN(C)CC/C=C1/c2ccccc2CSc2ccccc21,/,/,/,.,/,/,/,/,/,/,
C=C(C)C(=O)Nc1cccc(C2=NOC3(C2)C[C@@H](C(N)=O)N(C(=O)c2ccc(OC)cc2)C3)c1 (stereo partly specified),.,.,.,?,7.94µM,?,/,/,?,/,RECQ1 conf=25.1µM;ADP FP counter=35.5µM
CC(=O)Nc1ccc(C(=O)Nc2nc(-c3cccnc3)cs2)cc1,.,.,.,.,.,.,/,/,.,/,
COc1ccccc1C1CN(c2ccccc2)N=C1c1cccs1 (stereo unspecified),.,.,.,.,.,.,/,/,?,/,
C=CCn1c(SCC(=O)NCc2ccccc2)nnc1-c1ccccc1O,.,.,.,.,.,.,/,/,/,/,RECQ1 conf=.;ADP FP counter=.
Cc1nc(-c2ccc(O)c(O)c2)cs1,.,.,.,3.16µM,?,.,.,.,.,.,
C=Cc1c(C)/c2[n-]/c1=C\c1[n-]c(c(CC)c1C)/C=c1\[n-]c3c(c1C)C(=O)C(C(=O)[O-])C=3c1[n-]c(c(C)c1CCC(=O)[O-])\C=2.[Cu].[Na+].[Na+] (stereo unspecified),25.1µM[quencher],11.2µM,44.7µM,/,1.12µM,/,/,15.8µM,2.82µM,/,RECQ1 conf=2.82µM;ADP FP counter=44.7µM
NC(=O)Cn1c(=O)n(Cc2ccco2)c(=O)c2c3c(sc21)CCCCC3,.,?,.,?,?,?,?,.,10µM,?,
COc1ccc(C(=O)OCc2ccccc2C#N)cc1S(=O)(=O)N1CCOCC1,/,/,/,/,/,.,/,/,/,/,
COc1cc(/C=C/[N+](=O)[O-])ccc1OCc1cccc(C(=O)O)c1,.,?,?,6.31µM,20µM,20µM,.,.,?,.,RECQ1 conf=.;ADP FP counter=?
O=C1C=C(O)c2cccc(O)c2C1=O,.,.,.,?,?,.,.,.,.,.,RECQ1 inh-2=.
CC(=O)NC1=NN(C(C)=O)C(C)(c2ccccc2)S1 (stereo unspecified),.,?,.,2.82µM,39.8µM,.,.,.,1.41µM,.,RECQ1 inh-2=.
O=C1c2ccccc2-c2onc3ccc(NCc4ccco4)c1c23,44.7µM[fluorescent],.,35.5µM,?,20µM,?,/,/,14.1µM,/,RECQ1 inh-2=39.8µM
CC(=O)c1ccc(S(=O)(=O)Nc2ccc(-c3ccc4nnc(C)n4n3)cc2)cc1,.,.,.,?,?,.[11.6 µM],/,/,/,/,RECQ1 inh-2=?
CCOc1ccc(C(=O)c2cn(CC(=O)Nc3cc(OC)cc(OC)c3)c3ccc(F)cc3c2=O)cc1,.,.,.,/,/,/,/,/,/,/,
CN(C)[C@H]1C(=O)C(C(=O)NCN2CCCC2)=C(O)[C@]2(O)C(=O)C3=C(O)c4c(O)cccc4[C@@](C)(O)[C@H]3C[C@@H]12,.,.,.,/,.,/,.,.,.,?,

# Compound activity (PubChem BioAssay)
